In ChEMBL document CHEMBL1961873, “Compounds: GSK PKIS; Assays: Nanosyn kinase panel” (2012):

Legend:
[1] = target: MAP/microtubule affinity-regulating kinase 3 (Homo sapiens) (UniProt P27448); conditions: at 1 µM;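 note: reported values are averaged percent inhibition of MARK3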
[2] = target: T1, MAP/microtubule affinity-regulating kinase 4 (Homo sapiens) (UniProt Q96L34); conditions: at 0.1 µM
T1 sequence (whole entry): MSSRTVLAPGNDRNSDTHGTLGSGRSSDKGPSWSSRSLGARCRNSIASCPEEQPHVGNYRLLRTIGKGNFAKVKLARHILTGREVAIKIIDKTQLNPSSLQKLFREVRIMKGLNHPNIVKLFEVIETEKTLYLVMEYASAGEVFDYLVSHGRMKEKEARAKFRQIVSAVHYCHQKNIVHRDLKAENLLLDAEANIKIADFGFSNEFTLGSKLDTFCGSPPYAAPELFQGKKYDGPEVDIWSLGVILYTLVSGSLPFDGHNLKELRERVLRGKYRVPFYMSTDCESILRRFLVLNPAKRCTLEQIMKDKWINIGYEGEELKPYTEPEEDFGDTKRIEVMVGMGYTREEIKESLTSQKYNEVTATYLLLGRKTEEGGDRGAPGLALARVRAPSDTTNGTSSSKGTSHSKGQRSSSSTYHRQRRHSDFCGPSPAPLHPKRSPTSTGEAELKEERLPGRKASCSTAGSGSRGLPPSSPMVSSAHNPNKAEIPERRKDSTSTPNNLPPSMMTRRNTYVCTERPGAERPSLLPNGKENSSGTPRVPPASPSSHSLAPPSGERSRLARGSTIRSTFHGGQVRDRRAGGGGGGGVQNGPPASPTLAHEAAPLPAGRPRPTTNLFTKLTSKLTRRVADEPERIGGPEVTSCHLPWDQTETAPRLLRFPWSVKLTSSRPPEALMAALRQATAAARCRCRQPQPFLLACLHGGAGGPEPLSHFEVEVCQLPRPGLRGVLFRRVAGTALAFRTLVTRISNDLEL

[3] = target: T1, MAP/microtubule affinity-regulating kinase 4 (Homo sapiens); conditions: at 1 µM
[4] = target: Maternal embryonic leucine zipper kinase (Homo sapiens) (UniProt Q14680); conditions: at 0.1 µM
[5] = target: Maternal embryonic leucine zipper kinase (Homo sapiens) (UniProt Q14680); conditions: at 1 µM
[6] = target: MAP kinase-interacting serine/threonine-protein kinase 1 (Homo sapiens) (UniProt Q9BUB5); conditions: at 0.1 µM
[7] = target: MAP kinase-interacting serine/threonine-protein kinase 1 (Homo sapiens) (UniProt Q9BUB5); conditions: at 1 µM
[8] = target: MAP kinase-interacting serine/threonine-protein kinase 2 (Homo sapiens) (UniProt Q9HBH9); conditions: at 0.1 µM
[9] = target: MAP kinase-interacting serine/threonine-protein kinase 2 (Homo sapiens) (UniProt Q9HBH9); conditions: at 1 µM
[10] = target: Serine/threonine-protein kinase MARK2 (Homo sapiens) (UniProt Q7KZI7); conditions: at 0.1 µM;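 note: mean percent inhibition of PAR-1Balpha kinase activity, reported from the GSK PKIS screen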
Serine/threonine-protein kinase MARK2 (Homo sapiens), sequence (Q7KZI7 whole entry): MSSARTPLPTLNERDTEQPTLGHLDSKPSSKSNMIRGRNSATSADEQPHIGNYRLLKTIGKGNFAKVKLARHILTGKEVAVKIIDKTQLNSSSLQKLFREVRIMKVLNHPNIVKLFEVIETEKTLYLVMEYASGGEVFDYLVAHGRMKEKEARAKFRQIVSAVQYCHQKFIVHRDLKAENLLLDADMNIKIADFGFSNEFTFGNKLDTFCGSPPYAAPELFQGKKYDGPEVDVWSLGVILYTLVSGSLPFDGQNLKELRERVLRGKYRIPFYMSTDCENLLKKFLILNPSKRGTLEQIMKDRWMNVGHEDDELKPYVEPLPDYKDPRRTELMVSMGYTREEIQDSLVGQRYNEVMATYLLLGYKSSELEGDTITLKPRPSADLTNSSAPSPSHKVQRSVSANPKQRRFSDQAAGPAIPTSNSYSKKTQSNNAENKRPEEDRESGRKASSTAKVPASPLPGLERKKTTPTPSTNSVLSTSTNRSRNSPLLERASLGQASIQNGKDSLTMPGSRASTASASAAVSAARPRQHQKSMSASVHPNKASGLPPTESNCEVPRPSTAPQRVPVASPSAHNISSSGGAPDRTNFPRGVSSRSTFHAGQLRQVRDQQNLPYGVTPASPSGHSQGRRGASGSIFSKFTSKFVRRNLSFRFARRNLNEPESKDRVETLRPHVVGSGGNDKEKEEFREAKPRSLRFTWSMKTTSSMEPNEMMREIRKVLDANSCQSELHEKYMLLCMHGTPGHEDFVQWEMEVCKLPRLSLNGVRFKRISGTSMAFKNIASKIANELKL

Maternal embryonic leucine zipper kinase (Homo sapiens), sequence (Q14680 whole entry, looked up): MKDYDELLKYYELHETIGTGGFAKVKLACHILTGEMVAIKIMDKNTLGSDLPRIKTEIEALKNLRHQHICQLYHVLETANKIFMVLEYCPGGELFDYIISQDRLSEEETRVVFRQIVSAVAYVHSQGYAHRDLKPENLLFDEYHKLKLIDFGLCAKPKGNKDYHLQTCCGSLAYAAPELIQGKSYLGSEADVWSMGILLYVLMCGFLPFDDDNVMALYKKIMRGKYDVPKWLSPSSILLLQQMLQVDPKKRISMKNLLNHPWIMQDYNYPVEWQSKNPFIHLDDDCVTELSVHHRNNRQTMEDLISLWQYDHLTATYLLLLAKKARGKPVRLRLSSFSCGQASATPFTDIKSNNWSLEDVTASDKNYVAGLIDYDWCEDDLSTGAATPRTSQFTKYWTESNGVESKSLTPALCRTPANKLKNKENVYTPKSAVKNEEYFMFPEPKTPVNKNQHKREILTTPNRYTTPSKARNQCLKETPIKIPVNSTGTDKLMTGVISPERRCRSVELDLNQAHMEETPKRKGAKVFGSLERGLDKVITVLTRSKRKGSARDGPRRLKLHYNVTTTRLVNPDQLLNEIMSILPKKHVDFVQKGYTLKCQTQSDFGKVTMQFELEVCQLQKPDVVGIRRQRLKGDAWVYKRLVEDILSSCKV
MAP/microtubule affinity-regulating kinase 3 (Homo sapiens), sequence (P27448 whole entry, looked up): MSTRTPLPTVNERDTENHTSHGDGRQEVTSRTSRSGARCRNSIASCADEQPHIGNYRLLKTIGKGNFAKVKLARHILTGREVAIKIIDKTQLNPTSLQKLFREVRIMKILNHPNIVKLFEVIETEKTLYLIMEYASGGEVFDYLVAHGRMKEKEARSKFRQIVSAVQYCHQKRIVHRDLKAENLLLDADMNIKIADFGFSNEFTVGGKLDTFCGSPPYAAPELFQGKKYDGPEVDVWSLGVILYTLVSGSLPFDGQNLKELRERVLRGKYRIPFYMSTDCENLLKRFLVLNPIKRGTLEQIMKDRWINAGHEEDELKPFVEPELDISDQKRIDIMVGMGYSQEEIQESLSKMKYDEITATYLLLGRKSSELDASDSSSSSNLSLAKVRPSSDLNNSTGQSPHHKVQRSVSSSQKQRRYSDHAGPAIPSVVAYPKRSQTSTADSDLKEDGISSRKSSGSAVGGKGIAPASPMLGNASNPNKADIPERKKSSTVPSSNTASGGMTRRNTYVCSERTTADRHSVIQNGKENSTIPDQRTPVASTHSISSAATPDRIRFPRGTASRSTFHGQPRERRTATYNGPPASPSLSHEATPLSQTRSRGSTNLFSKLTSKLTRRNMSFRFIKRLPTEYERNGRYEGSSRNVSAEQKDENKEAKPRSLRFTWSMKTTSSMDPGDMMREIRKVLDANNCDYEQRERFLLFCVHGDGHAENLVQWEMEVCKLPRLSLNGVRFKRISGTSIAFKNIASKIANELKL
MAP kinase-interacting serine/threonine-protein kinase 2 (Homo sapiens), sequence (Q9HBH9 whole entry, looked up): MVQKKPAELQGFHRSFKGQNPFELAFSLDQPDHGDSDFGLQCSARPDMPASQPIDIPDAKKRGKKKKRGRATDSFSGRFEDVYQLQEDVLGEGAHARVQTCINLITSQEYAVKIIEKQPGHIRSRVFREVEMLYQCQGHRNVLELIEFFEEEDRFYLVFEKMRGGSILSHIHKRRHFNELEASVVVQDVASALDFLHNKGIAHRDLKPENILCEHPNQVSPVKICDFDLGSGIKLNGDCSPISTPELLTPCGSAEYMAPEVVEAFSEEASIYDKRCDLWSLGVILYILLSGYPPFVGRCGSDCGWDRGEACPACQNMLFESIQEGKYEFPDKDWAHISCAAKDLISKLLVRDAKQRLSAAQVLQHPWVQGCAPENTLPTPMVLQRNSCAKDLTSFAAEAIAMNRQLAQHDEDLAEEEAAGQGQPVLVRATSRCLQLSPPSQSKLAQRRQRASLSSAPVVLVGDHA
MAP kinase-interacting serine/threonine-protein kinase 1 (Homo sapiens), sequence (Q9BUB5 whole entry, looked up): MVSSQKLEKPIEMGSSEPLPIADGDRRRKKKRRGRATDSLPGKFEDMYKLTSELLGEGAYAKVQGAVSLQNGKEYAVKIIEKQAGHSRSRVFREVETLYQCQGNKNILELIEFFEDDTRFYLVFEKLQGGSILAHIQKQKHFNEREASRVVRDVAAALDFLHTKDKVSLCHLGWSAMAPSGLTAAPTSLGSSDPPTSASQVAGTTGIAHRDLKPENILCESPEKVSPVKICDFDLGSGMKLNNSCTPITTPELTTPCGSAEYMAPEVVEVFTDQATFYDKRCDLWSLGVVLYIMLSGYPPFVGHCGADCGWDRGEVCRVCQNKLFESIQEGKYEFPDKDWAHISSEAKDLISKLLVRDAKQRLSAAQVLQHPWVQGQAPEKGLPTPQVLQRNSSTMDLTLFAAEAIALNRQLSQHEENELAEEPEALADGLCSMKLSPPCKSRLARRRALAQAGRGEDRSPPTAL

SMILES | inhibition [1] | inhibition [2] | inhibition [3] | inhibition [4] | inhibition [5] | inhibition [6] | inhibition [7] | inhibition [8] | inhibition [9] | inhibition [10]
CNC(=O)c1ncccc1Nc1nc(Nc2cc3c(cc2OC)CCCN3C(=O)CN(C)C)nc2[nH]ccc12 | 3.77% | 2.04% | 4.01% | 3.77% | 18.2% | 2.12% | 3.28% | 1.22% | 1.54% | 2.14%
COc1ccc(-c2nn3ncccc3c2-c2ccnc(Nc3ccc(F)c(F)c3)n2)cc1 | 10.5% | 1.45% | 1.84% | 3.07% | 4.64% | 2.98% | 6.32% | 2.16% | 6.26% | 0.52%
NS(=O)(=O)c1cccc(N/C=C2\C(=O)Nc3ccccc32)c1 | 17% | 4.17% | 15.5% | 5.46% | 19% | 2.36% | 4.02% | 1.04% | 2.05% | 2.99%
NS(=O)(=O)c1ccc(N/N=C2\C(=O)Nc3ccc(C(=O)NCc4ccncc4)cc32)cc1 | 34.4% | 4.76% | 33.7% | 49.6% | 90.6% | 2.18% | 10.9% | 1.66% | 6.27% | 0.88%
FC(F)(F)CNc1nccc(-c2cnn3ncccc23)n1 | -0.26% | 1.01% | 0.89% | 5.66% | 27.5% | 4.07% | 20.6% | 2.55% | 26.4% | 0.47%
NS(=O)(=O)c1ccc(N/N=C2\C(=O)Nc3cccc(CCc4ccncc4)c32)cc1 | 3.11% | 2.47% | 4.28% | 4.76% | 34.7% | 1.05% | 0.27% | 0.14% | 1.83% | 0.98%
CS(=O)(=O)Nc1ccc(-c2cc(-c3ccccc3)cc(C(N)=O)c2N)cc1 | 0.12% | 0.69% | 0.98% | 3.07% | 7.77% | 1.45% | 4.03% | -0.47% | 3.27% | -0.25%
CN(C)CCNC(=O)Nc1ccc(N(C)c2ccnc(Nc3ccc(CS(C)(=O)=O)cc3)n2)cc1 | 6.62% | 1.9% | 8.9% | 4.26% | 16.1% | 1.51% | 3.79% | 0.95% | 5.14% | 2.5%
CCS(=O)(=O)c1ccc(OC)c(Nc2ncc(-c3cccc(C(C)=O)c3)o2)c1 | 10.1% | 0.67% | 1.52% | 2.17% | 7.46% | 3.04% | 12.2% | 2.96% | 6.18% | -1.1%
Cc1cc(O)cc(C)c1/C=C/c1cncc(C(N)=O)c1 | 3.59% | 0.98% | 1.6% | 3.07% | 3.76% | 9.34% | 44.9% | 4.98% | 37.8% | 0.97%
CS(=O)(=O)CCNCc1ccc(-c2ccc3ncnc(Nc4ccc(OCc5ccccc5)cc4)c3c2)o1 | -0.22% | 2.33% | 1.3% | 6.32% | 3.76% | 2.89% | 6.82% | 3.2% | 15.7% | -0.24%
Cn1c(-c2nonc2N)nc2cnccc21 | 9.08% | 1.25% | 3.94% | 7.95% | 22.1% | 3.39% | 7.55% | 2.67% | 16.9% | 0.44%
CCS(=O)(=O)c1ccc(OC)c(Nc2ncc(-c3cccc(F)c3)o2)c1 | 2.56% | 2.11% | 2.65% | 7% | 15.4% | 3.79% | 19.5% | 1.15% | 12.2% | 2.49%
COC(=O)Nc1nc2ccc(Oc3ccc(NC(=O)Nc4cc(C(F)(F)F)ccc4F)cc3)cc2s1 | -0.18% | -0.51% | 0.37% | 1.63% | 3.51% | 4.79% | 15.7% | 2.41% | 7.88% | -8.34%
Fc1cccc(COc2ccc(Nc3ncncc3C#Cc3ccccc3)cc2Cl)c1 | 4.26% | 0.48% | 1.07% | 3.34% | 4.69% | 3.32% | 11.8% | 2.53% | 6.84% | 0.96%
COc1ccc2ncn(-c3cc(O[C@H](C)c4ccccc4C(F)(F)F)c(C(N)=O)s3)c2c1 | 1.97% | -0.65% | 5.41% | -0.14% | 2.51% | -0.15% | 3.25% | 0.74% | 4.03% | 0.4%
O=C(O[C@H]1CN[C@H](C#Cc2cc3ncnc(Nc4ccc5c(ccn5Cc5cc(F)ccc5F)c4)c3s2)C1)N1CCOCC1 | 1.49% | 2.82% | 0.75% | 5.51% | 5.23% | 2.17% | 5.94% | 1.3% | 1.83% | 0.88%
COc1cc(N2CCN(C(C)C)CC2)ccc1Nc1nc(Nc2cccc(F)c2C(=O)O)c2cc[nH]c2n1 | 4.97% | 1.88% | 5.09% | 2.86% | 7.68% | 3.1% | 5.88% | 1.57% | 5.1% | 1.11%
c1cnn2ncc(-c3ccnc(NCCCN4CCOCC4)n3)c2c1 | -0.34% | 1.05% | 2.05% | 4.35% | 11.9% | 4.1% | 10.9% | 1.64% | 7.83% | -1.43%
COc1c(C(N)=O)cc(-c2ccc(Cl)cc2)cc1-c1ccc(S(N)(=O)=O)cc1 | 2.07% | 0.45% | 1.37% | 6.28% | 14.6% | 3.66% | 11.2% | 2.02% | 5.44% | 1.8%
